Records with an inconclusive call do not appear. The source made the active and inactive calls. Calls follow the shape of the full dose curve.
Assay: qHTS assay to identify small molecule agonists of H2AX - cell viability counter screen (AID 1224847); also: nearly all actives have a fitted effect of over 30% in size; as to activity change, negative = cytotoxicity: top concentration of the series differs between compounds
Details: CHO-K1 viability, CellTiter-Glo luminescence, 3 h; series mostly up to 154 µM; activity change, negative = cytotoxicity: at the top concentration
Description: National Center for Advancing Translational Sciences [NCATS]
NIH Chemical Genomics Center [NCGC]
U.S. Environmental Protection Agency [EPA]
National Institutes of Environmental Health Sciences [NIEHS]
National Toxicology Program [NTP]
U.S. Food and Drug Administration [FDA]
HTRF phospho-H2AX (Ser139) assay (Cisbio Bioassays, US) enables the quantitative detection of the histone variant H2AX when phosphorylated on serine 139. When double-stranded DNA breaks, either by ionizing radiation or endogenous physiological processes, H2AX becomes phosphorylated at Ser139. This phospho-Ser139 serves as a sensitive biomarker for the detection of such breaks, localizing the site of DNA repair. So, HTRF phospho-H2AX Ser139 is a pertinent assay to study genome stability, the cell cycle, DNA repair, and it serves as a biomarker for cancer, and to understand aging. Wild type CHO-K1 cells were used to identify the inducers of Phospho-H2AX Ser 139 from the Tox21 compound collections. Also cytotoxicity of the Tox21 10K compound library against the CHO-K1 cell line was tested by measuring the cell viability using CellTiter-Glo assay (Promega, Madison, WI).
Tox21 Assay Protocol Summary:
The CHO-K1 cells suspended in culture medium containing 10% FBS were dispensed at 1000 cells/ 3 ul/well in 1536-well white wall/solid bottom plates (Greiner Bio-One North America, NC) using a Multidrop Combi (Thermo Fisher Scientific Inc., Waltham, MA). After the assay plates were incubated at 37C overnight, 23 nl of compounds at 15 concentrations (from 5-48 columns) or positive control (from 1 to 4 columns) were transferred to the assay plates using a Pintool station (Wako, San Diego, CA) into each well resulting in a final DMSO concentration of 0.76%. After 3hr incubation at 37C, 3 uL/well CellTiter-Glo luminescent cell viability reagent (Promega Corporation, Madison, WI) was added using a Flying Reagent Dispenser (FRD) (Aurora Discovery, CA). After incubation at room temperature for 30 min, the luminescence intensity was read using a ViewLux plate reader (PerkinElmer, Waltham, MA).
% is scaled to controls: 0 for no effect and ±100 for the full control effect; potency is read from the fitted curve at half-maximal effect.

Structure (SMILES) | activity change, negative = cytotoxicity | Potency
CCCCC(CC)COC(=O)OOC(C)(C)C (stereo not given) | 3.18% (inactive) | 
CCCCCCC[CH2][Sn]([Cl])([Cl])[CH2]CCCCCCC | 0.884% (inactive) | 
CCCCN(CCCC)C(=S)[S-].CCCCN(CCCC)C(=S)[S-].[Ni+2] | -0.553% [at 70.9 µM] (inactive) | 
CC(=O)[O][Pb]([c]1ccccc1)([c]1ccccc1)[c]1ccccc1 |  | 25.3 µM (active)
ClC1=C(Cl)[C@]2(Cl)[C@@H]3[C@H]4C[C@H]([C@@H]5O[C@H]45)[C@@H]3[C@@]1(Cl)C2(Cl)Cl | -0.526% (inactive) | 
CC1CCCC1 | 0.254% (inactive) | 
Cc1cccc(Cc2cnc[nH]2)c1C | -4.92% [at 70.9 µM] (inactive) | 
Clc1cc(Cl)c(-c2cc(Cl)c(Cl)cc2Cl)cc1Cl | 2.71% [at 70.9 µM] (inactive) | 
CNC(=O)CSP(=O)(OC)OC | 0.347% (inactive) | 
CC(=O)[O-].CC(=O)[O-].CC(=O)[O-].[Sb+3] | -1.46% [at 5.43 µM] (inactive) | 
[Cl-].[Cl-].[Sn+2] | 9.57% (inactive) | 
CC(Cc1ccccc1)N(C)Cc1ccco1 (stereo not given) | 0.586% [at 70.9 µM] (inactive) | 
CC(C)Br | 0.496% (inactive) | 
C=CC(=C)C | -4.27% (inactive) | 
OCC(Br)CBr (stereo not given) | 3.54% (inactive) | 
C[N+]1(C)[C@@H]2CC[C@H]1CC(OC(=O)C(CO)c1ccccc1)C2 (stereo not given in full) | 1.7% [at 70.9 µM] (inactive) | 
CSC(C)(C)/C=N/O | 1.97% (inactive) | 
O=S(=O)(NS(=O)(=O)C(F)(F)F)C(F)(F)F |  | 56.5 µM (active)
CC(Cl)CCl (stereo not given) | 3.45% (inactive) | 
CCOP(=O)(OCC)Oc1cc(C)nc(C(C)C)n1 | -5.26% (inactive) | 

Structure (SMILES) | activity change, negative = cytotoxicity | Potency
O=NN(CCO)CCO | -4.36% (inactive) | 
CCC[CH2][Sn]([CH2]CCC)([O]C(C)=O)[O]C(C)=O | -12.5% (inactive) | 
Fc1ccc(C(OCCN2CCN(CCCc3ccccc3)CC2)c2ccc(F)cc2)cc1 |  | 55.2 µM (active)
Cc1ccc(C)c2ccccc12 | 1.31% (inactive) | 
O=C(Cl)c1ccccc1F | 0.0707% (inactive) | 
CC(=O)[O-].CC(=O)[O-].O.O.[Zn+2] | -3.2% (inactive) | 
CCCCON=O | 0.201% (inactive) | 
CN1CCc2cc(Cl)c(O)cc2[C@H]2c3ccccc3CC[C@@H]21 | -8.71% [at 70.9 µM] (inactive) | 
CCN(CC)C(=S)S |  | inactive
CC(C)(C)c1ccc(OP(=O)(Oc2ccccc2)Oc2ccccc2)cc1 | -3.71% (inactive) | 
CCCCCON=O | -2.08% (inactive) | 
CC1(C)C(C=C(Cl)Cl)C1C(=O)OC(C#N)c1ccc(F)c(Oc2ccccc2)c1 (stereo not given) | -10.6% (inactive) | 
CC(Cc1ccc2c(c1)OCO2)NO (stereo not given) | -2.8% (inactive) | 
COC(=O)c1ccccc1S(=O)(=O)NC(=O)Nc1nc(C)nc(OC)n1 | -0.415% (inactive) | 
ClC(Cl)C(Cl)(Cl)Cl | -0.724% (inactive) | 
CCCN | 0.998% (inactive) | 
O=[N+]([O-])c1ccccc1-c1ccccc1 | 1.29% (inactive) | 
CCC[CH2][Sn]([CH2]CCC)([CH2]CCC)[CH2]CCC |  | 14.2 µM (active)
O=S1(=O)OCC2C(CO1)C1(Cl)C(Cl)=C(Cl)C2(Cl)C1(Cl)Cl (stereo not given) | -6.02% (inactive) | 
COC(=O)N(OC)c1ccccc1COc1ccn(-c2ccc(Cl)cc2)n1 |  | 1.27 µM (active)

From PubChem BioAssay (Tox21)
